Experimental findings from PubChem BioAssay are described below.

What is called inhibition is the change of the read-out against control, counted positive when it falls.

Structures are written as SMILES. Inconclusive results are not listed. Calls of active or inactive are those of the source. Cut-off read from the data, not from the text of the source, unless noted: active = response above about 15%; inactive = the rest.

The nature of assay [1]: rapamycin-like changes in RPL19A-GFP expression – cell-based, S. cerevisiae, multiplex flow cytometry, primary screen (AID 1862; in the data active = percent of DMSO control GFP below about 86%;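 note: lower values mimic rapamycin by blocking the RPL19A rise seen in DMSO cells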). The settings on record: S. cerevisiae RPL19A-GFP strain, flow cytometry fluorescence, 3 h; at 10 µM; stronger effect = lower value.
Assay [2] can be described thus: TOR pathway GLN3 branch reporter MEP2-GFP changes – S. cerevisiae, multiplex flow cytometry, primary screen (AID 1867;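 active = GFP response, as percent of the DMSO control, above the screen-wide mean plus 3 SD, about 139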;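 note: median GFP channel fluorescence of barcode-gated MEP2-GFP cells measured by flow cytometry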). The note with it: S. cerevisiae MEP2-GFP strain, 3 h, at 10 µM, stronger effect = higher value, 100% means same as DMSO wells. (In general: Flow cytometry measures light scatter and fluorescence of single cells or particles in a stream.)
Assay [3] in a line: TOR pathway RTG branch CIT2 reporter changes – S. cerevisiae, GFP fusion, multiplex flow cytometry, primary screen (AID 1870;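 active = percent response above a set limit, the screen-wide mean plus 3 SD, cut at about 130% in these data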;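 note: barcoded CIT2-GFP strain pooled with four other GFP strains with rapamycin as positive control; median GFP fluorescence per well over plate mean of DMSO wells so 100% = DMSO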). The settings on record: S. cerevisiae CIT2-GFP expression, 3 h, at 10 µM, stronger effect = higher value.
A short description of assay [4]: TOR pathway LAP4-GFP level changes – S. cerevisiae, multiplex flow cytometry, primary screen (AID 1873;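 active = GFP signal, as percent of the solvent control, above the screen mean plus 3 SD, about 149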). The settings on record: S. cerevisiae LAP4-GFP expression, 3 h, at 10 µM, stronger effect = higher value.
Assay [5] is described as follows: yeast AGP1-GFP level changes, GLN3 branch – cell-based, multiplex flow cytometry, S. cerevisiae, primary screen (AID 1887;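 active = GFP signal above the screen-wide mean plus 3 SD, that is over about 124.5% of the solvent control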;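 note: AGP1-GFP fusion strain of S. cerevisiae within a five-strain barcoded multiplex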). The note with it: 3 h, at 10 µM, stronger effect = higher value.
Assay [6] is described as follows: reduced mouse 2C T cell binding to pMHC/ICAM-1 vesicles – MLPCN validation set, flow cytometry, LFA-1/ICAM-1 modulator project, pilot screen (AID 2523;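 active = response below a set limit, under 55% cells CD8-positive and vesicle-bound, and CD8 cells' 90th-percentile brightness under 279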;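 for vesicle binding response: mean PE anti-B7-1 fluorescence of CD8+ cells relative to row control; 100% = QL9-loaded vesicles with DMSO vehicle in the same plate row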). The note with it: 2C mouse CD8+ T cells, at 7 µM, stronger effect = lower value; double positive events: measured here: CD8+/vesicle+ event percentage.
The target of assay [7] is Integrin beta-1 (Homo sapiens) + Integrin alpha-4 (Homo sapiens) (UniProt P13612+P05556). Put plainly: alpha4beta1 integrin LIBS antibody binding reduction – U937 cells, HUTS-21 mAb, flow cytometry, validation set, VLA-4 allosteric modulator project, pilot screen (AID 2674;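 active = inhibition above 50%, about 3 SD of the validation set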;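 note: antibody binding induced by the VLA-4 ligand LDV present at three times its Kd; 0% = LDV ligand with antibody and no compound and 100% = antibody without LDV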). The settings on record: HUTS-21 LIBS mAb binding, at 6.7 µM, stronger effect = higher value, binding induced by LDV ligand.
Chain of Integrin beta-1 (Homo sapiens) + Integrin alpha-4 (Homo sapiens) (P05556 whole entry, looked up): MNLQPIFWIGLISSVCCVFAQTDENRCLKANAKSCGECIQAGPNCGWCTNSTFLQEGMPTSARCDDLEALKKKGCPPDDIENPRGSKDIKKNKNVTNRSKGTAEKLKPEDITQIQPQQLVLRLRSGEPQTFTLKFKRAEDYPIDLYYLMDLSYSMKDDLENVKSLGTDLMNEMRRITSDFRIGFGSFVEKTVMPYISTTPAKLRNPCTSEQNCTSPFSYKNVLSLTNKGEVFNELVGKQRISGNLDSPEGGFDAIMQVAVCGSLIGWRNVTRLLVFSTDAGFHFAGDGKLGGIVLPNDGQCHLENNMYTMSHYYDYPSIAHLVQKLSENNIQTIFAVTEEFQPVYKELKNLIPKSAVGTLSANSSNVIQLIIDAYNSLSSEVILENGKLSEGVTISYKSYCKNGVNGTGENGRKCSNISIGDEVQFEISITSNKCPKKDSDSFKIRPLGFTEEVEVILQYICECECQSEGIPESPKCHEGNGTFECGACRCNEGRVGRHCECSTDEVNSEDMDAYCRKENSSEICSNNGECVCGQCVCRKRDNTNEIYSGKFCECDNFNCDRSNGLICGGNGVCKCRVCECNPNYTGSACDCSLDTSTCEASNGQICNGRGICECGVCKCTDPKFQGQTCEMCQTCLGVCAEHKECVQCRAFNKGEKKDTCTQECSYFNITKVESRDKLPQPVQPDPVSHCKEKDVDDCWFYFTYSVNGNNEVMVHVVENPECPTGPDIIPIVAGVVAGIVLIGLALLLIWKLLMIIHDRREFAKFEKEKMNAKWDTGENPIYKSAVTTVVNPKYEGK
Chain of Integrin beta-1 (Homo sapiens) + Integrin alpha-4 (Homo sapiens) (P13612 whole entry, looked up): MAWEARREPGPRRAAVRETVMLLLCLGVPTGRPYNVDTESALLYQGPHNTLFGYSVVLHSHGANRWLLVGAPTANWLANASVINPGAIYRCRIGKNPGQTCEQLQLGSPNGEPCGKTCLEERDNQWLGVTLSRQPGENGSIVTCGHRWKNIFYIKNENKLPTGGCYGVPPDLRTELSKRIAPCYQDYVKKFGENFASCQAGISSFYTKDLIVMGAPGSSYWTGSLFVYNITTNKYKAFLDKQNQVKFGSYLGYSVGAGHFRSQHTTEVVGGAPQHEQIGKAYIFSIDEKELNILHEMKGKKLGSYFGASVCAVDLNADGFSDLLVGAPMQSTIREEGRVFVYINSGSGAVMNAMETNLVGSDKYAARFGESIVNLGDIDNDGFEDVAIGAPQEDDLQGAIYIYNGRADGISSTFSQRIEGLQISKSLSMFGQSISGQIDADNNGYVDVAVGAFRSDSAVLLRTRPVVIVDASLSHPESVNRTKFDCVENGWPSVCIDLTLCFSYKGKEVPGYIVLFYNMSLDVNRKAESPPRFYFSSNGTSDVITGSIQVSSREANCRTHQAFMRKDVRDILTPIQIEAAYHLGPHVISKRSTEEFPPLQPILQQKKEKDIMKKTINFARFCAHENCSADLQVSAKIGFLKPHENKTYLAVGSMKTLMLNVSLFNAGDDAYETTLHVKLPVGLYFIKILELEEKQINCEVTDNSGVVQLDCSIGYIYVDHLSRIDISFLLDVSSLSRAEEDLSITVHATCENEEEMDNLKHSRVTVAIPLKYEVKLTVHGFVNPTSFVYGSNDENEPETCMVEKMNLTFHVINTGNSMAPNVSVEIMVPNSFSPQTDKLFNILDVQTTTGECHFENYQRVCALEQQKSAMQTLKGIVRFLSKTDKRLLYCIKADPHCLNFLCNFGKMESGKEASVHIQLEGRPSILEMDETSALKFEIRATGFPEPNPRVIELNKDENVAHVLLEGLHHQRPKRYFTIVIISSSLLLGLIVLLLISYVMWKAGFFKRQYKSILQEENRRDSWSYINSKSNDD

A short description of assay [8]: calorie-restriction mimetic ROS inhibitors, yeast – validation compound set, pilot screen (AID 2706;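 active = superoxide response below 65% of plate, a cut near 3 SD across the whole screen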;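 note: yeast exposed to compound for one week at 30 degrees C before staining; 100% = mean of all compound wells on the same plate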). The note with it: S. cerevisiae aging, superoxide DHE fluorescence; at 10 µM; stronger effect = lower value.
The target in assay [9] is Beta-adrenergic receptor kinase 1 (Homo sapiens) (UniProt P25098). Put plainly: GRK2 binders displacing RNA aptamer, biochemical, validation, human GRK2, bead flow cytometry (AID 488806;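 active = aptamer binding inhibition above 30%, about 3 SD of noise from non-fluorescent compounds; inactive = inhibition at or below 30%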). The note with it: bead-bound GRK2, FAM-aptamer displacement, at 10 µM, stronger effect = higher value.
Chain of Beta-adrenergic receptor kinase 1 (Homo sapiens) (P25098 whole entry, looked up): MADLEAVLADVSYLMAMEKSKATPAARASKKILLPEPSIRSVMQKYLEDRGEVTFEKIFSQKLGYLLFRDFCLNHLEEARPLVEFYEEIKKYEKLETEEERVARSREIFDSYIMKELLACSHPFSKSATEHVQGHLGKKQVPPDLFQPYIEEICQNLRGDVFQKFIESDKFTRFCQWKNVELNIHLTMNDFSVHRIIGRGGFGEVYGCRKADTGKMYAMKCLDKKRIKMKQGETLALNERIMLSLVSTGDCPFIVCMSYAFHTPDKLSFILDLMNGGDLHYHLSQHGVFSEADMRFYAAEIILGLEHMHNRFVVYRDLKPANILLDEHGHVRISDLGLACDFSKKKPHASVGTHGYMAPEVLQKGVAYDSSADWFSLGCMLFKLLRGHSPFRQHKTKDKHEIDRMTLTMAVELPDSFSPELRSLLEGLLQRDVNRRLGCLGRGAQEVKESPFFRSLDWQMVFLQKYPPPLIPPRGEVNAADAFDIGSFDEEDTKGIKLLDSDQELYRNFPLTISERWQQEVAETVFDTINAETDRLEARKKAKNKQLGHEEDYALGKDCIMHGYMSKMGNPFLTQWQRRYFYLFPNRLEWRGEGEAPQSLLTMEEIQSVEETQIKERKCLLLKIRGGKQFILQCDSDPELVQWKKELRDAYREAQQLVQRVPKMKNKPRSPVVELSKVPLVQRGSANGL
The target of assay [10] is Beta-2 adrenergic receptor (Homo sapiens) (UniProt P07550). Description: agonist-induced loss of surface beta2AR – cell-based, FAP fluorogen, flow cytometry, validation set, pilot screen (AID 504459;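 active = percent response above 42, roughly 3 SD of non-fluorescent test compounds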;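 note: agonist-driven loss of surface beta2AR via internalization measured by FAP dye flow cytometry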). The note with it: Am2.2-beta2AR cells, at 10 µM, stronger effect = higher value.
Chain of Beta-2 adrenergic receptor (Homo sapiens) (P07550 whole entry, looked up): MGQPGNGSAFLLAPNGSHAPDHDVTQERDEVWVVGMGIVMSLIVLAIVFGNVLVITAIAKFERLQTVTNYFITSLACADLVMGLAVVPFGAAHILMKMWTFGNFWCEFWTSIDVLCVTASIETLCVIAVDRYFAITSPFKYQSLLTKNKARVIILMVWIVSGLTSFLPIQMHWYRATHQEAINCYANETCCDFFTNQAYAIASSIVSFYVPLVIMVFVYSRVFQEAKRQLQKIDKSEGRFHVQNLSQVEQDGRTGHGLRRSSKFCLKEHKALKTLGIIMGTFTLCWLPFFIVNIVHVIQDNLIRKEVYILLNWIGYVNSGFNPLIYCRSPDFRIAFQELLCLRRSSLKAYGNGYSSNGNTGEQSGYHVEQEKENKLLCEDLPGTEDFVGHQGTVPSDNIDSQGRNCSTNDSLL
The target of assay [11] is AP-2 complex subunit beta (Homo sapiens) (UniProt P63010). Description: beta-arrestin/AP2 interaction blockers – biochemical, validation set, GST-AP2 beads, flow cytometry, pilot screen (AID 504541;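 active = inhibition above 54%, about 3 SD of non-fluorescent compounds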;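 note: AP2 carries R879A mutation and is captured from E. coli lysate; bead-bound FITC arrestin peptide fluorescence measuring arrestin peptide binding to AP2; 0% = DMSO wells and 100% = excess unlabeled arrestin peptide control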). The note with it: FITC arrestin peptide, at 10 µM, stronger effect = higher value, AP2 beta2 appendage fragment, R879A mutant.
Chain of AP-2 complex subunit beta (Homo sapiens) (P63010 whole entry, looked up, the tested form may be a part, one chain of several): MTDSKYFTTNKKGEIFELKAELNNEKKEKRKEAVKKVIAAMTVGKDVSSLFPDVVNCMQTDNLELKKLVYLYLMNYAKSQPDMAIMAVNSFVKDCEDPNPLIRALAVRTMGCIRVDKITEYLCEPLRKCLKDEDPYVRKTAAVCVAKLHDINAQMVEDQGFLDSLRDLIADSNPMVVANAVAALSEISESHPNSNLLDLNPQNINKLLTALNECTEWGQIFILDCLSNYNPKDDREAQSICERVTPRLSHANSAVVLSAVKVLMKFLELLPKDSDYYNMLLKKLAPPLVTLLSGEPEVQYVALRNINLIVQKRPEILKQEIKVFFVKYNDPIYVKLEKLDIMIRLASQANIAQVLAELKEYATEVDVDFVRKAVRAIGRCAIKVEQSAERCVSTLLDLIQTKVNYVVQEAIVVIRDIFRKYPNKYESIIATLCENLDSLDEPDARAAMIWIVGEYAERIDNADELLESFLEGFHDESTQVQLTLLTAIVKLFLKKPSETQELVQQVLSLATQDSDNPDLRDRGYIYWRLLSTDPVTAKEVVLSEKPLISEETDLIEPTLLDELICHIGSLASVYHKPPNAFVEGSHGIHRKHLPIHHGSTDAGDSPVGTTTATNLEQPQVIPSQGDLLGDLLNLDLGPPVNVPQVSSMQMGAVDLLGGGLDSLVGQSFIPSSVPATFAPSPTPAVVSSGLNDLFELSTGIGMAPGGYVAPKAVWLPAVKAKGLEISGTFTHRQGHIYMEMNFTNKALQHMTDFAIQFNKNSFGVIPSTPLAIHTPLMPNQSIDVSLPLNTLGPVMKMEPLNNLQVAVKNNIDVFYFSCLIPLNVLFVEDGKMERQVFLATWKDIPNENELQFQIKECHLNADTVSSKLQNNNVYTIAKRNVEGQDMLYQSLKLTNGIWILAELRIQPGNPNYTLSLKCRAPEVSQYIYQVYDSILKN
Assay [12] in a line: cytosolic pH regulators acting via V-ATPase – S. cerevisiae, pHLuorin, HTS validation (AID 504600).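 Note: plate controls were DMSO for no effect and reference compound for full effect.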 The settings on record: V-ATPase proton transport, at 10 µM, stronger effect = higher value.
Assay [13] concerns anti-desmoglein-3 scFv antibody binding to human DSG3. Description: blockers of pathogenic pemphigus antibody–desmoglein-3 binding – biochemical, validation compound set, bead-based, flow cytometry, pilot screen (AID 588368;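 active = binding below the plate cutoff, the plate median minus 3 SD, with a reading above zero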;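 note: signal is the median channel fluorescence of bead-bound GFP antibody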). The settings on record: Protein G beads, DSG3-Fc, scFv-GFP binding, at 10 µM, stronger effect = lower value.
Assay [14] in a line: Nile Red efflux blockade in pump-expressing yeast – validation compound set, multiplex, phenotypic, pilot screen (AID 588506;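 active = efflux inhibition above 0.42, the validation set average plus 4 SD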;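 note: Nile Red retained in cells so higher fluorescence means more efflux inhibition; 0 = negative control wells and 1 = enniatin B 25 µM full block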). The note with it: S. cerevisiae pump-expressing triplex, Nile Red efflux flow cytometry; at 10 µM; stronger effect = higher value; the pumps come from Candida albicans.
The target in assay [15] is ATP-binding cassette sub-family B member 6 (Homo sapiens) (UniProt Q9NP58). Put plainly: blockers of ABCB6-driven porphyrin uptake – K562-ABCB6 cells, flow cytometry, validation set, pilot screen (AID 588550;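 active = inhibition above the screen-wide mean plus 3 SD, about 51%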;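 note: 0% = DMSO wells and 100% = benzethonium chloride 70 µM positive control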). The note with it: K562-ABCB6 porphyrin accumulation, 1 h, at 10 µM, stronger effect = higher value.
Chain of ATP-binding cassette sub-family B member 6 (Homo sapiens) (Q9NP58 whole entry, looked up): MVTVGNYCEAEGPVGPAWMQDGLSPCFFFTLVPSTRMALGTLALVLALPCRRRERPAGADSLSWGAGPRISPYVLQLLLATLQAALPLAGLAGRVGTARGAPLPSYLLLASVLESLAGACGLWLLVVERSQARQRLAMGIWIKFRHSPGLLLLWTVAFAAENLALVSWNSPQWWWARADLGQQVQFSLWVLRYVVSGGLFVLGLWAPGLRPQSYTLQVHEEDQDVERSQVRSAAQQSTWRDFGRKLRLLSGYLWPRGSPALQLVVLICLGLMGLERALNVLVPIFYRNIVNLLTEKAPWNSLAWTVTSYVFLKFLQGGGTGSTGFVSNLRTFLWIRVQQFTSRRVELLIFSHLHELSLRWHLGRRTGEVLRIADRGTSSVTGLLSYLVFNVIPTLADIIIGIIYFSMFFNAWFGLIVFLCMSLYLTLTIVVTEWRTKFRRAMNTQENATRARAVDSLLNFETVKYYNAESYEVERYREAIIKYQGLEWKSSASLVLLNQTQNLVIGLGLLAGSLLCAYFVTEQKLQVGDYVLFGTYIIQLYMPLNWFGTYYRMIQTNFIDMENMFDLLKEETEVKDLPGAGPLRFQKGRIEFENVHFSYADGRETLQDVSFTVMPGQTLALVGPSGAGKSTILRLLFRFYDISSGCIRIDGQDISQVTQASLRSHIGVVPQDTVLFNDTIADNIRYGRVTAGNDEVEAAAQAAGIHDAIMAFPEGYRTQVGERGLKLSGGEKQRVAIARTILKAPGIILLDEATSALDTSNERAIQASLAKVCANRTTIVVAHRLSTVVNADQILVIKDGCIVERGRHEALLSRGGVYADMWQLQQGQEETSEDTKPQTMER
Assay [16] can be described thus: AML differentiation inducers, ER-HoxA9 marrow cells – cell-based, GFP/MAC1 double positive, flow cytometry, validation set, primary screen (AID 588685;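 active = differentiation response of at least 50%, scaled between solvent and reference control, from cells with both markers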;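 note: compound exposure lasts four days before antibody staining and flow analysis; 0% = DMSO wells and 100% = 5 µM fulvestrant positive control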). The note with it: stronger effect = higher value, normalized: vehicle 0, fulvestrant 100.

Turning to `CC(=O)OC1c2c(ccc3ccc(=O)oc23)OC(C)(C)C1OC(=O)CC(C)C` (stereo not given), the percent of DMSO control GFP in assay [1] is 103% (inactive). Besides, the results for the GFP response vs DMSO in [2] and in assay [4] were 99.3% (inactive) and 98% (inactive), respectively. In addition, the percent response of DMSO control in assay [3] was 104% (inactive). Moreover, the GFP response, % of DMSO in assay [5] is 94.2% (inactive). The molecule also showed a double positive events in assay [6] of 64.2%. In addition, the vesicle binding response in [6] is 1500% (inactive). Also, the values for the inhibition in assay [7], in assay [11] and in assay [15] were 19.3% (inactive), 1.97% (inactive) and 15% (inactive), respectively. In assay [8], the superoxide response (% of plate) was 90.3% (inactive). Besides, the aptamer binding inhibition in assay [9] is 3% (inactive). The response in [10] was -25.3% (inactive); in assay [12], -1.96% (inactive). Moreover, the binding (% of control) in assay [13] was 100% (inactive). Moreover, in [14], the efflux inhibition (fraction of control) was 0.24 (inactive). Further, in [16], the differentiation response is -3.67% (inactive).
With `COc1cc(C(=O)Nc2ccc(N(C)C)cc2)c([N+](=O)[O-])cc1OC`, in [1], the percent of DMSO control GFP was 100% (inactive). Further, the GFP response vs DMSO in [2] and in assay [4] was 104% (inactive) in each case. Further, in [3], the percent response of DMSO control was 101% (inactive). The GFP response, % of DMSO in assay [5] is 98.6% (inactive). The molecule further registered a double positive events in assay [6] of 63.5%. In addition, the vesicle binding response in [6] was 224% (inactive). The results for the inhibition in assay [7], in assay [11] and in assay [15] were -3.57% (inactive), 2.96% (inactive) and 7% (inactive), respectively. In assay [8], the superoxide response (% of plate) is 101% (inactive). In addition, the aptamer binding inhibition in [9] was 4% (inactive). Besides, the response in [10] was -1.8% (inactive); in assay [12], 0.28% (inactive). Also, the binding (% of control) in assay [13] was 93.2% (inactive). Moreover, the efflux inhibition (fraction of control) in [14] is -0.2 (inactive). In addition, the differentiation response in assay [16] was 4.15% (inactive).
For the molecule `CCO/C([O-])=N/c1c[n+](N2CCOCC2)no1`, in assay [1], the percent of DMSO control GFP was 99.8% (inactive). Also, the GFP response vs DMSO in [2] is 97.7% (inactive); in assay [4], 110% (inactive). In addition, in assay [3], the percent response of DMSO control was 103% (inactive). Further, the GFP response, % of DMSO in [5] is 106% (inactive). Further, the double positive events in assay [6] stood at 64.1%. For the same molecule, the vesicle binding response in [6] was 237% (inactive). The inhibition in assay [7] was -18.5% (inactive); in assay [11], -14.8% (inactive); in assay [15], -4% (inactive). For the same molecule, the superoxide response (% of plate) in assay [8] was 115% (inactive). The aptamer binding inhibition in assay [9] was -1% (inactive). Further, the response was 9.37% (inactive) in [10] and 0.46% (inactive) in assay [12]. Also, the binding (% of control) in assay [13] is 100% (inactive). For the same molecule, the efflux inhibition (fraction of control) in [14] is 0 (inactive). In addition, in assay [16], the differentiation response was -0.18% (inactive).
Regarding `C1CCC(C(CC2CCCCN2)C2CCCCC2)CC1` (stereo not given), the percent of DMSO control GFP in [1] is 97.9% (inactive). The GFP response vs DMSO in [2] is 107% (inactive); in [4], 130% (inactive). In assay [3], the percent response of DMSO control is 101% (inactive). For the same molecule, the GFP response, % of DMSO in [5] was 116% (inactive). In assay [6], this molecule displayed a double positive events of 62%. In addition, in [6], the vesicle binding response was 170% (inactive). Besides, the inhibition in assay [7] is -17.3% (inactive); in assay [11] it was -6.24% (inactive); in [15], -5% (inactive). Besides, in [8], the superoxide response (% of plate) is 119% (inactive). Also, in assay [9], the aptamer binding inhibition is -11% (inactive). The response in [10] is 26.4% (inactive); in [12], 2.51% (inactive). Also, the binding (% of control) in [13] is 109% (inactive). Besides, the efflux inhibition (fraction of control) in assay [14] is 0.12 (inactive). The differentiation response in [16] was -5.97% (inactive).
Turning to `O=C(O)c1ccc(OCCn2ccnc2)cc1`, the percent of DMSO control GFP in assay [1] is 103% (inactive). Besides, the results for the GFP response vs DMSO in [2] and in assay [4] were 95.6% (inactive) and 93.7% (inactive), respectively. Besides, the percent response of DMSO control in assay [3] is 106% (inactive). In assay [5], the GFP response, % of DMSO was 112% (inactive). For the same molecule, the double positive events in assay [6] was 66.1%. In addition, the vesicle binding response in assay [6] was 173% (inactive). Further, the inhibition in [7] is 9.63% (inactive); in [11], -0.39% (inactive); in assay [15], 16% (inactive). Also, in assay [8], the superoxide response (% of plate) was 91.6% (inactive). For the same molecule, in assay [9], the aptamer binding inhibition was -2% (inactive). For the same molecule, the response is -0.04% (inactive) in [10] and 2.25% (inactive) in assay [12]. Besides, the binding (% of control) in assay [13] was 101% (inactive). The efflux inhibition (fraction of control) in assay [14] is 0.36 (inactive). In [16], the differentiation response is 2.74% (inactive).
